What was measured:
Experiment in all cases: DAPPL (digital affinity profiling via proximity ligation, sequencing); 10 mM Tris-HCl pH 7.5, 50 mM NaCl, 1 mM DTT, 4% glycerol, room temperature, 30 min; GST-TFs on glutathione beads, 16-mer random dsDNA library, 0.1% formaldehyde crosslink after washing; high values mean tight binding
[1] = target: T1, FLI1 (Homo sapiens, UniProt Q01543 1-452); details: protein: recombinant; tags: N-terminal GST; dsDNA, one strand shown
T1 sequence: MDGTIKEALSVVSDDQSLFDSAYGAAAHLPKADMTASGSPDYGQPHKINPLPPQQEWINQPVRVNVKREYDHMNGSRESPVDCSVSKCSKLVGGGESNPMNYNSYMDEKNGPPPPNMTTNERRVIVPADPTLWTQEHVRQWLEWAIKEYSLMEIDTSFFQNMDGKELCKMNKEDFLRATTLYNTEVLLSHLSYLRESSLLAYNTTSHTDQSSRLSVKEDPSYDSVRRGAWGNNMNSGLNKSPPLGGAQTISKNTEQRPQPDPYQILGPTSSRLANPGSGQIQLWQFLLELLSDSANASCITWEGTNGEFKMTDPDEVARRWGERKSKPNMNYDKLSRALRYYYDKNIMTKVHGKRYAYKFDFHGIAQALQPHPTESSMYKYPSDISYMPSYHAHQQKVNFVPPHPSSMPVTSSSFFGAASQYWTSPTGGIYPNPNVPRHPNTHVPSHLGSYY
In short: (§1)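 Yeast served to express human transcription factors as GST fusions, which were then captured on glutathione beads and labelled with DNA barcodes. Pooled with a tag-only sample, they were incubated with 200 nmole of a 16-mer random double-stranded DNA library for 30 min at room temperature in Tris/NaCl/DTT/glycerol buffer, washed, crosslinked with 0.1% formaldehyde, ligated by proximity, amplified by PCR and sequenced. Dividing each hexamer's read frequency for a factor by its frequency for the tag-only sample gives the binding signal.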

[2] = target: T2, ELK1 (Homo sapiens, UniProt P19419 1-428); details: protein: recombinant; tags: N-terminal GST; dsDNA, one strand shown
T2 sequence: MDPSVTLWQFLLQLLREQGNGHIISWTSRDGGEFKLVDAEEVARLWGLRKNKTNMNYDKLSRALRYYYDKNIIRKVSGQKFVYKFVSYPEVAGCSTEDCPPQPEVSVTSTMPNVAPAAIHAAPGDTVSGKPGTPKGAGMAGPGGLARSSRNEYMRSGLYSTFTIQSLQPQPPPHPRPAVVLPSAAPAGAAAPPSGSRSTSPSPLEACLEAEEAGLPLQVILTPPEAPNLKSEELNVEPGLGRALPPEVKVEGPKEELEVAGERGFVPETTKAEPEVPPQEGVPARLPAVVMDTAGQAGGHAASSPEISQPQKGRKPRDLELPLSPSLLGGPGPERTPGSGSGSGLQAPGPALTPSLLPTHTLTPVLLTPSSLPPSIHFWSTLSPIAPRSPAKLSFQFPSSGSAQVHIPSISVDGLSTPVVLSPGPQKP
In short: as §1

[3] = target: T3, GABPA (Homo sapiens, UniProt Q06546 1-454); details: protein: recombinant; tags: N-terminal GST; dsDNA, one strand shown
T3 sequence: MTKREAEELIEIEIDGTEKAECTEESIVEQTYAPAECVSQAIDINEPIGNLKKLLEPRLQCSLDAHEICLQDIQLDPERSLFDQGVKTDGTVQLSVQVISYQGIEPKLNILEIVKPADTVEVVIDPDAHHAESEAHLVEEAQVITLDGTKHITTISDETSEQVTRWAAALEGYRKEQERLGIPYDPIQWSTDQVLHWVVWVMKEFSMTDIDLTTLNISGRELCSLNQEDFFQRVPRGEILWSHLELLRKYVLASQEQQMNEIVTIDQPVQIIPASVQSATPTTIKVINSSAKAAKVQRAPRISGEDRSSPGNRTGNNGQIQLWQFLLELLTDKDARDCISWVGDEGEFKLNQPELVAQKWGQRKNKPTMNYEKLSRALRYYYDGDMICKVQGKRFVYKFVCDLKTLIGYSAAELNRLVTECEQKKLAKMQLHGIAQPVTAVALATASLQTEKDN
In short: as §1

[4] = target: T4, ERG (Homo sapiens, UniProt P11308 1-479); details: protein: recombinant; tags: N-terminal GST; dsDNA, one strand shown
T4 sequence: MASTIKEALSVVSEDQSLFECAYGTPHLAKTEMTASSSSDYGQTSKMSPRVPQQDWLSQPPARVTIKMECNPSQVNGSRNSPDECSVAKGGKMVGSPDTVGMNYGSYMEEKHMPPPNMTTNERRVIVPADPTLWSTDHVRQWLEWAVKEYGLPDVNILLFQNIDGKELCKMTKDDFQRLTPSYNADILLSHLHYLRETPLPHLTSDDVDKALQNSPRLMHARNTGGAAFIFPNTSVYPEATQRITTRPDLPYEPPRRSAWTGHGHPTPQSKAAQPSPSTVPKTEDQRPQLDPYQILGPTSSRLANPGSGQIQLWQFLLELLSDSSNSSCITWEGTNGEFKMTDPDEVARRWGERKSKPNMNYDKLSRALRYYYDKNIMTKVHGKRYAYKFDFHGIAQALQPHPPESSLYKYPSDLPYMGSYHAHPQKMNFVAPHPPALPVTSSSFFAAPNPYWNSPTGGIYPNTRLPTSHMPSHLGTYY
In short: as §1

[5] = target: ELF1 (Homo sapiens, UniProt P32519 1-619); details: protein: recombinant; tags: N-terminal GST; dsDNA, one strand shown
Sequence of ELF1 (P32519 whole entry): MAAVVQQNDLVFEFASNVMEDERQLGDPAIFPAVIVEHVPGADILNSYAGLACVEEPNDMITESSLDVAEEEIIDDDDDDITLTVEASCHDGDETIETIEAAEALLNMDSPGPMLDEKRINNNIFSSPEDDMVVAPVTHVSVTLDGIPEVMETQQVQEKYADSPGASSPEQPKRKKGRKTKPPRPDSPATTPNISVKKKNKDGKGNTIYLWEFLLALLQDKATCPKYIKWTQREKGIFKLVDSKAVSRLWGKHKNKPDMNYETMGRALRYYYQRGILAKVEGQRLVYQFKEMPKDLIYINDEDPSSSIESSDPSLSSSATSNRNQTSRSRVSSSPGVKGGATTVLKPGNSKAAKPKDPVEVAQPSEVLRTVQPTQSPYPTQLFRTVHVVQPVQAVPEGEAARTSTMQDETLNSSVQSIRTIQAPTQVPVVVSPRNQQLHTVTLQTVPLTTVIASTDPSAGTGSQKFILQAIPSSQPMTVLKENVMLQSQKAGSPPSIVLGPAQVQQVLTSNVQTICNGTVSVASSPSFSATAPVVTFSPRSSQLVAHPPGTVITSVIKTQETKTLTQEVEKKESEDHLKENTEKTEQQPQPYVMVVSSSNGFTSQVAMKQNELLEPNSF
In short: as §1

[6] = target: T5, EHF (Homo sapiens, UniProt Q9NZC4 1-300); details: protein: recombinant; tags: N-terminal GST; dsDNA, one strand shown
T5 sequence: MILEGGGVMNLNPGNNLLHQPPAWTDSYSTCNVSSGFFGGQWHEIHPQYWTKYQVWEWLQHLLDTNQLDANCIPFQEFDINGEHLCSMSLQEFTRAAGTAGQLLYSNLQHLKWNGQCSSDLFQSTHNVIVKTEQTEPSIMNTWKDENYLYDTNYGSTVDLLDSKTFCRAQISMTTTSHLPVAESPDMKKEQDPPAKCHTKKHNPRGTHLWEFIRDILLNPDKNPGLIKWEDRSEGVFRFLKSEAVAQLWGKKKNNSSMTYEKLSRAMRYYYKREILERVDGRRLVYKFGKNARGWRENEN
In short: as §1

[7] = target: SPI1 (Homo sapiens, UniProt P17947 1-270); details: protein: recombinant; tags: N-terminal GST; dsDNA, one strand shown
In short: as §1

[8] = target: SPIB (Homo sapiens, UniProt Q01892 1-262); details: protein: recombinant; tags: N-terminal GST; dsDNA, one strand shown
Sequence of SPIB (Q01892 whole entry): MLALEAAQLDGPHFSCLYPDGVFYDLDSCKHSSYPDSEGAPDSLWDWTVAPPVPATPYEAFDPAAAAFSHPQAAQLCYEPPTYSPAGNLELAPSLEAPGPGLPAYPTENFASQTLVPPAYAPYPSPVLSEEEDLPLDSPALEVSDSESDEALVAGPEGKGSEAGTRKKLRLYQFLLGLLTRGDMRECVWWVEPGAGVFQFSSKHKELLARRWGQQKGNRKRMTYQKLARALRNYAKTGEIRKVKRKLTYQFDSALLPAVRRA
In short: as §1

[9] = target: T6, ELK3 (Homo sapiens, UniProt P41970 1-407); details: protein: recombinant; tags: N-terminal GST; dsDNA, one strand shown
T6 sequence: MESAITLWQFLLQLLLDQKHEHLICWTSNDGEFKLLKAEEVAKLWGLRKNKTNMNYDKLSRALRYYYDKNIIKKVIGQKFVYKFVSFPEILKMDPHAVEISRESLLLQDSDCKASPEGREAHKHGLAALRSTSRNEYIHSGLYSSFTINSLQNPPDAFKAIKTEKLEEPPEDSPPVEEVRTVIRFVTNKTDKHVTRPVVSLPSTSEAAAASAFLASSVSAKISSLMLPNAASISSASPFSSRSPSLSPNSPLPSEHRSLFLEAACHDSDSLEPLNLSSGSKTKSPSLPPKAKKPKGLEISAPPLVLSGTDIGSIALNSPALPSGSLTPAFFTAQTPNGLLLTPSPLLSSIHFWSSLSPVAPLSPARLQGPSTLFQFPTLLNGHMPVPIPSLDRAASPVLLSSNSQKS
In short: as §1

[10] = target: T7, FEV (Homo sapiens, UniProt Q99581 1-238); details: protein: recombinant; tags: N-terminal GST; dsDNA, one strand shown
T7 sequence: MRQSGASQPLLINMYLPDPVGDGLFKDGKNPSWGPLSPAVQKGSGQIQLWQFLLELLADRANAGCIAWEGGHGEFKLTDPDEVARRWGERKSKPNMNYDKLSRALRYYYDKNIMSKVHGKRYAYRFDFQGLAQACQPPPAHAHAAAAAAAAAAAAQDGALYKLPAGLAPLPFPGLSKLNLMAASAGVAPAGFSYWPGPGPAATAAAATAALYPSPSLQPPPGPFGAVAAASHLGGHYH
In short: as §1

[11] = target: ETV5 (Homo sapiens, UniProt P41161 1-510); details: protein: recombinant; tags: N-terminal GST; dsDNA, one strand shown
Sequence of ETV5 (P41161 whole entry): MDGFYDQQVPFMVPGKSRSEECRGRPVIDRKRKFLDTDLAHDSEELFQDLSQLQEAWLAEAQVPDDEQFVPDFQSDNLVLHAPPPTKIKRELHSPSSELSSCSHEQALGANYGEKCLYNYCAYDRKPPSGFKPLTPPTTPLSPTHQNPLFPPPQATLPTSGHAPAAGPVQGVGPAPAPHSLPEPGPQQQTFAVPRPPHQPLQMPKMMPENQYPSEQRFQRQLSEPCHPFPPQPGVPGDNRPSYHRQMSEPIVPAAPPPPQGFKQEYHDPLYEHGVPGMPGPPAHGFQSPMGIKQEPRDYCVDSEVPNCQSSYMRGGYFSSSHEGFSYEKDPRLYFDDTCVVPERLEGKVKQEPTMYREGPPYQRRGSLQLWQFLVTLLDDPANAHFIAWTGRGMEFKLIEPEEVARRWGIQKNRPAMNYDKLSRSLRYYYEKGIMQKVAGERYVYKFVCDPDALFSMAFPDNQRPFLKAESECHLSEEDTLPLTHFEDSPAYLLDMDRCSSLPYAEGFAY
In short: as §1

[12] = target: HSF1 (Homo sapiens, UniProt Q00613 1-529); details: protein: recombinant; tags: N-terminal GST; chain copies: 3; dsDNA, one strand shown
Sequence of HSF1 (Q00613 whole entry): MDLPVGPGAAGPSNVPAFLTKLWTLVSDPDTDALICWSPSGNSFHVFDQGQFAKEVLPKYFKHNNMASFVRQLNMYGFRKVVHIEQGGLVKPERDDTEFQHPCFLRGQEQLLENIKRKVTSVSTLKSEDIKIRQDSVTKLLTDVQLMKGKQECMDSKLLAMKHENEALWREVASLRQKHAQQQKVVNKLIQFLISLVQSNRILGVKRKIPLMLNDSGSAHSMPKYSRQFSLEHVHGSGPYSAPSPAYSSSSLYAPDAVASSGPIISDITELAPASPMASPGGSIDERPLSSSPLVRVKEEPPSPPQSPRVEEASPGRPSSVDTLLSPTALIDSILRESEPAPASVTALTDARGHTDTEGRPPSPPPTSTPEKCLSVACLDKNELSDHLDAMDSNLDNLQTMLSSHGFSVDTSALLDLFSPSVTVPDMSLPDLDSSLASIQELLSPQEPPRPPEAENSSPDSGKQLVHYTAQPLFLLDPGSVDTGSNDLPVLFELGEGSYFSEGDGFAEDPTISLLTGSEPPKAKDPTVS
In short: as §1

[13] = target: T8, SPIC (Homo sapiens, UniProt Q8N5J4 1-248); details: protein: recombinant; tags: N-terminal GST; dsDNA, one strand shown
T8 sequence: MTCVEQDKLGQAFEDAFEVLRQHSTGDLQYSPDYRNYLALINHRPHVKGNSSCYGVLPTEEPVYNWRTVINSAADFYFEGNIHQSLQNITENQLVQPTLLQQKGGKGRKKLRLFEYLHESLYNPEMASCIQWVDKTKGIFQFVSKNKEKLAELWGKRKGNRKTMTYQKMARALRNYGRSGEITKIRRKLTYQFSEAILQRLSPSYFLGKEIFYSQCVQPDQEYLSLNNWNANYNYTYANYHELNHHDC
In short: as §1

[14] = target: ELF4 (Homo sapiens, UniProt Q99607 1-663); details: protein: recombinant; tags: N-terminal GST; dsDNA, one strand shown
Sequence of ELF4 (Q99607 whole entry): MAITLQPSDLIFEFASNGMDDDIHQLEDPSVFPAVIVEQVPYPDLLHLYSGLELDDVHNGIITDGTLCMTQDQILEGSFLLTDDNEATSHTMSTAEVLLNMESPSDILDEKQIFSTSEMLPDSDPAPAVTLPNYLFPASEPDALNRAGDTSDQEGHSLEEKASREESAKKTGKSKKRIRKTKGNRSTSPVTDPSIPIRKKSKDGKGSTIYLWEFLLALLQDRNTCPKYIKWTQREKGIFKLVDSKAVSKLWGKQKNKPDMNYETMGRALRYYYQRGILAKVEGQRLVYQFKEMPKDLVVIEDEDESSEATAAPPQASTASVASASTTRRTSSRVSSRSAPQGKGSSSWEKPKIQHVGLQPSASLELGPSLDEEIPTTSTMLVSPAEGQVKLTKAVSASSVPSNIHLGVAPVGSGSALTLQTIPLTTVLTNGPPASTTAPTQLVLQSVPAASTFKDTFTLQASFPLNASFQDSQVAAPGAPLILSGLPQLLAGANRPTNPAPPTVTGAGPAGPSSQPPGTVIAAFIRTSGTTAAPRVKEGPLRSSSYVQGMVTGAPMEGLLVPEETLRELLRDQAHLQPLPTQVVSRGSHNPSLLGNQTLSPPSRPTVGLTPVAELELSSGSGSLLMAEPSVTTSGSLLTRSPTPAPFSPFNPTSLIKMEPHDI
In short: as §1

[15] = target: T9, ELK4 (Homo sapiens, UniProt P28324-2 1-405); details: protein: recombinant; tags: N-terminal GST; dsDNA, one strand shown
T9 sequence: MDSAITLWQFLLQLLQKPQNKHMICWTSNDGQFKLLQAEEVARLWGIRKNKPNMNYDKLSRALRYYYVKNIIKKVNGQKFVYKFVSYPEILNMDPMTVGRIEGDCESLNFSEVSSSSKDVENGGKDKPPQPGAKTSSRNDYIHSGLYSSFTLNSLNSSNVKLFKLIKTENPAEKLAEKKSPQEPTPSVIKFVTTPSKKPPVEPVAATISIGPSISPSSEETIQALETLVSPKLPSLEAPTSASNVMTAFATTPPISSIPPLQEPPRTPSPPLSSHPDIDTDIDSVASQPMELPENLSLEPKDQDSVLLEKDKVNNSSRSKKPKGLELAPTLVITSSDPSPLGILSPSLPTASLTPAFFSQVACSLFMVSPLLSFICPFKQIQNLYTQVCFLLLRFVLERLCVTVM
In short: as §1

[16] = target: T10, ETV2 (Homo sapiens, UniProt O00321 1-342); details: protein: recombinant; tags: N-terminal GST; dsDNA, one strand shown
T10 sequence: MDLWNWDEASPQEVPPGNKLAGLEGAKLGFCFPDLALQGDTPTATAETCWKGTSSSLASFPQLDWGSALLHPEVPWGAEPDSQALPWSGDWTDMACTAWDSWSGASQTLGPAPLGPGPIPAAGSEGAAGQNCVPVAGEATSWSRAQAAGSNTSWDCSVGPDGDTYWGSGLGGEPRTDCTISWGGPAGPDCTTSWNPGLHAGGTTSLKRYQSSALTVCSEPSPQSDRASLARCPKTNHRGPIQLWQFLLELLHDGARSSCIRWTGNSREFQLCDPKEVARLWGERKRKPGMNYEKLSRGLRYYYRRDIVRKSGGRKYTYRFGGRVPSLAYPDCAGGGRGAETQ
In short: as §1

[17] = target: T11, ELF3 (Homo sapiens, UniProt P78545 1-371); details: protein: recombinant; tags: N-terminal GST; dsDNA, one strand shown
T11 sequence: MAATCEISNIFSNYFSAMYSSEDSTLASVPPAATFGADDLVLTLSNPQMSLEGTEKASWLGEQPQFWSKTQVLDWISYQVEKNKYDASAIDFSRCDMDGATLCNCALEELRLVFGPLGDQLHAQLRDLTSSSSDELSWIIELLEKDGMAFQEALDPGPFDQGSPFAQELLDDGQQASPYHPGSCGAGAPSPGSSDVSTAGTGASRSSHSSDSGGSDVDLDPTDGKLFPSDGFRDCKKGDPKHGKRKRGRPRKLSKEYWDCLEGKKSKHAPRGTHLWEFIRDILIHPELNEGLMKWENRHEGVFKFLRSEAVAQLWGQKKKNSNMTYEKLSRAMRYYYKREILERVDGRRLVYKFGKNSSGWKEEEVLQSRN
In short: as §1

[18] = target: CRX (Homo sapiens, UniProt O43186 1-299); details: protein: recombinant; tags: N-terminal GST; dsDNA, one strand shown
Sequence of CRX (O43186 whole entry): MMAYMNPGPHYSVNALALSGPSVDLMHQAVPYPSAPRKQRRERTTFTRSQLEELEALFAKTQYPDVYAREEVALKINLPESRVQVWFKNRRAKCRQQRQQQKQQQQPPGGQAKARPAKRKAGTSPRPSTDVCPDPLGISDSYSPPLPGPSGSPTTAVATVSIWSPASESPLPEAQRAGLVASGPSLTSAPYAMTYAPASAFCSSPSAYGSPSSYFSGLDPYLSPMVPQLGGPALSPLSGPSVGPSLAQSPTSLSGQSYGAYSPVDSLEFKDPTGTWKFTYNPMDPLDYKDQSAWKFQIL
In short: as §1

[19] = target: ETV1 (Homo sapiens, UniProt P50549 1-477); details: protein: recombinant; tags: N-terminal GST; dsDNA, one strand shown
Sequence of ETV1 (P50549 whole entry): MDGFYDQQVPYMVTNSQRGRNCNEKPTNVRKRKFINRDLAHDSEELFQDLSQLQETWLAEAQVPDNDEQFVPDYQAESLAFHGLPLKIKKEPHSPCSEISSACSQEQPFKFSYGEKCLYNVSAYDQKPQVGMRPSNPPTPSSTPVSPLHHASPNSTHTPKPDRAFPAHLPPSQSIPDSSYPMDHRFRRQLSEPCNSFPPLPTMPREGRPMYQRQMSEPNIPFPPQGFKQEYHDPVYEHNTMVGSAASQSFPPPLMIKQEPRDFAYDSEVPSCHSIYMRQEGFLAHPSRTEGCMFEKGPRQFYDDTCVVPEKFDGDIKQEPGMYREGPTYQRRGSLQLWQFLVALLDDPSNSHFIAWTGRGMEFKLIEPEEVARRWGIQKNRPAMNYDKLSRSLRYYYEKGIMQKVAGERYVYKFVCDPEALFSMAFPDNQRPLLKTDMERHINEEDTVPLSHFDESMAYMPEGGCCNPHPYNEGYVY
In short: as §1

Sequence: TTCGGT
- binding signal [1]: 1.06 fold enrichment (6-mer frequency, TF over GST control)
- binding signal [2]: 1.09 fold enrichment (6-mer frequency, TF over GST control)
- binding signal [3]: 1.13 fold enrichment (6-mer frequency, TF over GST control)
- binding signal [4]: 1.1 fold enrichment (6-mer frequency, TF over GST control)
- binding signal [5]: 1.14 fold enrichment (6-mer frequency, TF over GST control)
- binding signal [6]: 1.23 fold enrichment (6-mer frequency, TF over GST control)
- binding signal [7]: 1.2 fold enrichment (6-mer frequency, TF over GST control)
- binding signal [8]: 1.16 fold enrichment (6-mer frequency, TF over GST control)
- binding signal [9]: 1.22 fold enrichment (6-mer frequency, TF over GST control)
- binding signal [10]: 1.16 fold enrichment (6-mer frequency, TF over GST control)
- binding signal [11]: 1.23 fold enrichment (6-mer frequency, TF over GST control)
- binding signal [12]: 1.22 fold enrichment (6-mer frequency, TF over GST control)
- binding signal [13]: 1.34 fold enrichment (6-mer frequency, TF over GST control)
- binding signal [14]: 1.17 fold enrichment (6-mer frequency, TF over GST control)
- binding signal [15]: 1.21 fold enrichment (6-mer frequency, TF over GST control)
- binding signal [16]: 1.13 fold enrichment (6-mer frequency, TF over GST control)
- binding signal [17]: 1.04 fold enrichment (6-mer frequency, TF over GST control)
- binding signal [18]: 1 fold enrichment (6-mer frequency, TF over GST control)
- binding signal [19]: 1.23 fold enrichment (6-mer frequency, TF over GST control)
